Results as given in PubChem BioAssay AID504937 (National Center for Advancing Translational Sciences (NCATS), 2011).
Out of some 340,000 compounds screened, about 20 (0.006%) were called active. The entries come from a sample that favours actives as a whole. A number with no mark means an inactive call. The call rests on the fitted dose curve; in most records, active means well fitted inhibition curve with a large enough effect; inconclusive means small, poorly fitted or top-dose-only effect; inactive means no such curve, though single readings can be large or run the other way.

What follows are compounds tested against Sphingomyelin phosphodiesterase (Homo sapiens) (UniProt P17405) (assay: Inhibitors of Secretory Acid Sphingomyelinase (S-ASM): qHTS). Conditions: placental ASM, HMU-PC fluorogenic substrate, 60 min; series mostly up to 57.5 µM; activity change, negative = inhibition: at the top concentration.
Sequence of Sphingomyelin phosphodiesterase (Homo sapiens) (P17405 47-631 limits assumed): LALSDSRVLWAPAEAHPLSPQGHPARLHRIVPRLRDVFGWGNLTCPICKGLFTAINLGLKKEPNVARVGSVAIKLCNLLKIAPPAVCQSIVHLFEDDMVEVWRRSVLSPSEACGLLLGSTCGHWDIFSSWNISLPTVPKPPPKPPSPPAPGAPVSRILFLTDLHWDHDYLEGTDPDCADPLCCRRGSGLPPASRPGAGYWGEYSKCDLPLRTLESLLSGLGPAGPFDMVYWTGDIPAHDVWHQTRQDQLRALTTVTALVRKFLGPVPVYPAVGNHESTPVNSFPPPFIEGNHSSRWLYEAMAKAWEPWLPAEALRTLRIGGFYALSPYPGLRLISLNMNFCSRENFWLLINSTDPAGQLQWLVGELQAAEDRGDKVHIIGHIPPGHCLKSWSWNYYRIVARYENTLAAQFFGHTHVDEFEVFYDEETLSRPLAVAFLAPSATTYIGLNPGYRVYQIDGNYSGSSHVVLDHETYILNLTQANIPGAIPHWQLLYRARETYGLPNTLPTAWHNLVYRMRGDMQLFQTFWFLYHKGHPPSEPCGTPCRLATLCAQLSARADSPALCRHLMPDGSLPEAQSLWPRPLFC
Text: Atherosclerosis is the underlying process for cardiovascular disease and thus is a major contributor to disease burden in the population. […] Thus, selective small molecule inhibitors of S-ASM should block LDL modification and reduce aortic LDL retention and may serve as new agents for the treatment of atherosclerosis. In a collaboration between National Heart, Lung, and Blood Institute and the NCGC a high-throughput amenable screen was developed to identify potent and selective small molecule inhibitors of S-ASM. This enzymatic, fluorescent screen uses an ASM enzyme preparation derived from human placenta and was tested against the NIH Molecular Libraries Small Molecule Repository (MLSMR). NIH Chemical Genomics Center [NCGC] NIH Molecular Libraries Probe Centers Network [MLPCN] MLPCN Grant: MH093173-01 Assay Submitter (PI): Alan Remaley, National Heart, Lung, and Blood Institute and Wei Zhen, NIH Chemical Genomics Center
Two microliters of ASM enzyme (1:150 dilution from stock) are dispensed in 1536-well plate. 23 nL of compound and control are pinned into assay plate using the Kalypsys pintool. The plates are then incubated for 10 minutes at ambient room temperature. Then, 2 uL of the flurogenic substrate, HMU-PC0, (9 uM final) are added to the plate. An incubation for 60 minutes takes place at 37 masculineC. After that, 4 uL of stop solution is added to raise the pH to 10 to end the kinetic reaction. Plate is read on ViewLux, with detection set at Ex = 386 (10) nm and Em = 447 (10) nm.

Row | Structure (SMILES) | activity change, negative = inhibition [%]
1 | CC1(C)CC(=O)C=C(NCCN2CCNCC2)C1 | 3.44
2 | CCOC(=O)C1CCN(C(=O)C2CCN(S(=O)(=O)CC)CC2)CC1 | 1.4
3 | COC(=O)C1=CN(c2ccc(F)c(F)c2)C=C(C(=O)OC)C1c1ccc([N+](=O)[O-])cc1 | -6.6
4 | CCOC(=O)C(CC)Sc1ncnc2c1nnn2-c1ccc(F)cc1 (centres undefined) | 1.72
5 | CCOc1ccc(-c2nc(C)sc2CC(=O)O)cc1 | -0.38
6 | COc1ccc(NC(=S)N2N=CCC2c2ccccc2)cc1 (centres undefined) | -2.8
7 | CSc1nnc(-c2ccc(C(F)(F)F)cn2)o1 | -0.446
8 | COc1ccc2c(c1)C(NS(=O)(=O)OCC(Cl)(Cl)Cl)CCC2 (centres undefined) | -5.56
9 | O=C(CNc1cccc(S(=O)(=O)N2CCCCC2)c1)Nc1ccccc1F | 21.8
10 | Cc1ccc2c(c1)nnc1nnc(SCC(=O)O)n12 | 2.22
11 | CC1CCN(c2ccc(S(=O)(=O)Nc3cc(C(=O)O)cc(C(=O)O)c3)cc2[N+](=O)[O-])CC1 | 10.1
12 | CCc1noc(C)c1C(=O)N1CCCC(N2CCN(c3ccc(F)cc3)CC2)C1 (centres undefined) | 0.409
13 | COc1ccc(C2/C=C\CN(CC(C)C)CC(=O)N2Cc2ccc(F)cc2)cc1 (centres undefined) | -2.65
14 | COC(=O)[C@@H]1C[C@@]2(O)[C@H](O)[C@H](O)[C@H](O)C[C@H]2N1Cc1ccc(C)s1 | 2.02
15 | CS(=O)(=O)N(Cc1ccccc1Cl)c1ccc(C(=O)NCc2cccnc2)cc1 | -2.15
16 | CC(=O)C1=C(C)NC2=C(C(=O)CC(C)(C)C2)C1C (centres undefined) | 36.1
17 | CC(=O)NNC(=O)c1csc(Cc2c(Cl)sc3ccc(Cl)cc23)n1 | -1.54
18 | O=C(CCN1C(=O)COc2ccccc21)NCCCN1CCN(c2ccc(F)cc2)CC1 | 2.7
19 | O=C(Nc1cccc(S(=O)(=O)NC2=NCCC2)c1)C1CCCCC1 | 4.29
20 | O=C1c2ccccc2C2=Nc3ccccc3SC(c3ccccc3F)C12 (centres undefined) | -27.7
21 | CCOc1ncccc1C(=O)OCC(=O)Nc1cccc(S(=O)(=O)N2CCCCCC2)c1 | -0.366
22 | CCOC(=O)c1c(C2CC2)csc1NC(=O)CSCc1c(C)noc1C | -10.2
23 | CC(=O)OCC(=O)C1(O)CCC2C3CC(C)C4=CC(=O)CCC4(C)C3C(O)CC21C (centres undefined) | 3.04
24 | NC(CSC12CC3CC(CC(C3)C1)C2)C(=O)O (centres undefined) | 2.86
25 | O=C(Nc1cccnc1Oc1ncnc2cc(Cl)ccc12)c1ccc(F)cc1 | -1.19

Row | Structure (SMILES) | activity change, negative = inhibition [%]
26 | CCN(C[C@H]1N[C@@](Cc2ccccc2)(C(=O)OC)[C@H]2C(=O)N(Cc3ccccc3)C(=O)[C@@H]12)C(=O)c1ccc(C)cc1 | -2
27 | Cc1ccc(S(=O)(=O)N2CCC(C(=O)OCC(=O)N3CC(=O)Nc4ccccc43)CC2)cc1 | 2.96
28 | COc1ccc(C(=O)NC(=S)N2CCNC(=O)C2CC(=O)OC(C)C)cc1 (centres undefined) | 2.82
29 | CSCCC(=O)N1CCCC(CNC(=O)c2ccccc2Cl)C1 (centres undefined) | 7.66
30 | S=c1[nH]nc(Nc2ccccc2)s1 | -1.24
31 | O=C(Nc1ccc([N+](=O)[O-])cc1)C1CC12CCC2 (centres undefined) | 0.622
32 | COc1cc(/C=C/C(=O)N2c3ccccc3Sc3ccc(C(F)(F)F)cc32)cc(OC)c1OC | -3.99
33 | Cc1ccc(-c2nc(C)sc2CC(=O)OCC(=O)Nc2c(F)cccc2F)cc1 | 4
34 | COc1ccc(CN2CCC(n3nccc3NC(=O)CCCc3ccccc3)CC2)cc1C | -0.972
35 | CC(C(=O)NC1CCCC1)N(c1ccc(Oc2ccccc2)cc1)S(C)(=O)=O (centres undefined) | 4.2
36 | CCOC(=O)c1ccccc1NC(=S)N1CCC(C(N)=O)CC1 | -1.43
37 | Cc1cccc(NC(=O)N(Cc2cc3cc(C)cc(C)c3[nH]c2=O)CC2COCCO2)c1 (centres undefined) | -13.7
38 | Cc1c(Cl)cccc1NC(=O)Nc1ccc(C(=O)N2CCCC2)cc1 | -1.21
39 | CCOc1ccc(CCNC(=O)COC(=O)CCS(=O)(=O)c2ccc(C)cc2)cc1OCC | 0.919
40 | CN(C(=O)c1cccc(NC(=O)Cc2ccc(NC(=O)C3CCN(C(=O)C4CCCCC4)CC3)cc2)c1)C1CCC1 | -0.203
41 | Cc1ccc(S(=O)(=O)NC(C)C(=O)NCc2ccc(Cl)cc2)cc1 (centres undefined) | 0.606
42 | COc1ccccc1C(=O)C(O)c1ccccc1OC (centres undefined) | 2.43
43 | COCC(=O)N(C)[C@H]1C[C@H]2c3cc(Oc4ccccc4C)ccc3CCN2C(=O)[C@H]1[C@H](C)O | 6.99
44 | Cn1nc(C(F)(F)F)c2cc(NC(=O)OCC(C)(C)C)sc21 | -4.28
45 | O=C(N/N=C/c1cccc2cccnc12)[C@H]1C[C@@H]1c1ccccc1 | -2.45
46 | O=C(COC(=O)c1ccc(F)c(S(=O)(=O)N2CCOCC2)c1)NCc1ccc2c(c1)OCO2 | 1.81
47 | Cc1cc(C)c(S(=O)(=O)c2cc(F)ccc2C)c(=O)[nH]1 | -1.89
48 | O=S1(=O)CCN2C(=N1)SC1=C2CCN(Cc2ccccc2)C1 | 1.51
49 | Brc1c(CSc2nncc3ccccc23)nc2ccccn12 | 1.36
